The record followed here is PubChem BioAssay (EPA / NIEHS).

Activity calls are given as the source filed them. How the source made its calls: active means hit-call score of the fitted dose curve at least 0.9, where 1 is the maximum; inactive means score below 0.9.

Read-out in assay [1]: TIMP metallopeptidase inhibitor 1 (TIMP1), TIMP1 (gene 7076)
In words: BSK_hDFCGF_TIMP1: BioMAP Diversity Plus: hDFCGF Assay for TIMP metallopeptidase inhibitor 1 (TIMP1) Biomarker Activity (AID 2283062). The settings on record: primary human foreskin fibroblasts; actives raise or lower the signal. The procedure, abridged: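 Fibroblasts from human foreskin are treated with test chemical and harvested at 24 h. TIMP-1 is quantified by ELISA, and gain or loss of signal is scored against DMSO.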

Read-out in assay [2]: Monokine induced gamma interferon (MIG), CXCL9 (gene 4283)
In words: BSK_hDFCGF_MIG: BioMAP Diversity Plus: hDFCGF Assay for Monokine induced gamma interferon (MIG) Biomarker Activity (AID 2283063). The settings on record: primary human foreskin fibroblasts; actives raise or lower the signal. The procedure, abridged:
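MIG signal, determined by ELISA, reflects 24 h chemical exposure of human skin primary fibroblasts. DMSO serves as negative control and baseline.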

Read-out in assay [3]: Matrix Metallopeptidase 1 (MMP1), MMP1 (gene 4312)
In words: BSK_hDFCGF_MMP1: BioMAP Diversity Plus: hDFCGF Assay for Matrix Metallopeptidase 1 (MMP1) Biomarker Activity (AID 2283064). The settings on record: primary human foreskin fibroblasts; actives raise or lower the signal. The procedure, abridged:
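MMP1 levels quantified by ELISA 24 h after dosing human dermal fibroblast cultures, with parallel SRB total-protein staining for overt cytotoxicity. Data fitted in both directions against DMSO baseline.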

Read-out in assay [4]: Vascular cell adhesion molecule 1 (VCAM1), VCAM1 (gene 7412)
In words: BSK_hDFCGF_VCAM1: BioMAP Diversity Plus: hDFCGF Assay for Vascular cell adhesion molecule 1 (VCAM1) Biomarker Activity (AID 2283065).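 On AC50: VCAM-1 protein level quantified by ELISA after 24 h chemical exposure.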 The note with it: primary human foreskin fibroblasts; actives raise or lower the signal. The procedure, abridged:
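Cells are dosed, cultured for 24 h, then VCAM-1 is quantified by ELISA; signal increases and decreases are both fitted relative to DMSO.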

Read-out in assay [5]: Plasminogen activator inhibitor-1 (PAI1), SERPINE1 (gene 5054)
Kind of assay: BSK_hDFCGF_PAI1: BioMAP Diversity Plus: hDFCGF Assay for Plasminogen activator inhibitor-1 (PAI1) Biomarker Activity (AID 2283066). The settings on record: primary human foreskin fibroblasts; actives raise or lower the signal. The procedure, abridged:
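ELISA readout of PAI-1 from primary human skin fibroblast cultures, 24 h after compound addition. Gain or loss of signal was fitted bidirectionally against DMSO baseline.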

Read-out in assay [6]: Intercellular Adhesion Molecule 1 (ICAM1), ICAM1 (gene 3383)
In words: BSK_KF3CT_ICAM1: BioMAP Diversity Plus: KF3CT Assay for Intercellular Adhesion Molecule 1 (ICAM1) Biomarker Activity (AID 2283067). The note with it: primary human keratinocytes with fibroblasts; actives raise or lower the signal. The procedure, abridged: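 Dose the keratinocyte/fibroblast co-culture, wait 24 h, measure ICAM-1 by ELISA, then fit increases or decreases against DMSO. Cytotoxicity is checked in parallel cultures by SRB total-protein staining.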

Read-out in assay [7]: Interferon-gamma inducible Protein 10 (IP10), CXCL10 (gene 3627)
Kind of assay: BSK_KF3CT_IP10: BioMAP Diversity Plus: KF3CT Assay for Interferon-gamma inducible Protein 10 (IP10) Biomarker Activity (AID 2283068). The settings on record: primary human keratinocytes with fibroblasts; actives raise or lower the signal. The procedure, abridged: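 KF3CT co-culture (keratinocytes + foreskin fibroblasts), 24 h compound, IP-10 by ELISA; bidirectional fit vs DMSO baseline.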

Assay [8] is described as follows: BSK_KF3CT_SRB: Viability Assessment in the BioMAP Diversity Plus: KF3CT Assay (AID 2283069). The note with it: primary human keratinocytes with fibroblasts. The procedure, abridged: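 Cytotoxicity was gauged by SRB staining (0.1% SRB, 10% TCA fixation, 560 nm) of parallel cultures at 24 h. The cells were primary human skin keratinocytes co-cultured with fibroblasts, and activity was fitted in both directions against DMSO.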

Read-out in assay [9]: Interleukin-1 alpha (IL1a), IL1A (gene 3552)
Kind of assay: BSK_KF3CT_IL1a: BioMAP Diversity Plus: KF3CT Assay for Interleukin-1 alpha (IL1a) Biomarker Activity (AID 2283070). The settings on record: primary human keratinocytes with fibroblasts; actives raise or lower the signal. The procedure, abridged:
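IL-1a was detected by ELISA 24 h after chemical treatment of a co-culture of human skin keratinocytes and foreskin fibroblasts. Gain or loss of signal was fitted against the DMSO baseline.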

Read-out in assay [10]: TIMP metallopeptidase inhibitor 2 (TIMP2), TIMP2 (gene 7077)
Kind of assay: BSK_KF3CT_TIMP2: BioMAP Diversity Plus: KF3CT Assay for TIMP metallopeptidase inhibitor 2 (TIMP2) Biomarker Activity (AID 2283071). The settings on record: primary human keratinocytes with fibroblasts; actives raise or lower the signal. The procedure, abridged: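 ELISA readout of TIMP-2 in keratinocyte plus foreskin fibroblast co-cultures (human skin primary cells), 24 h post-dose. Gain or loss of signal fitted relative to DMSO.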

Read-out in assay [11]: Transforming growth factor beta 1 (TGFb1), TGFB1 (gene 7040)
In words: BSK_KF3CT_TGFb1: BioMAP Diversity Plus: KF3CT Assay for Transforming growth factor beta 1 (TGFb1) Biomarker Activity (AID 2283072). The note with it: primary human keratinocytes with fibroblasts; actives raise or lower the signal. The procedure, abridged:
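Read-out: ELISA for TGF-b1 in keratinocyte/foreskin fibroblast human skin co-culture, 24 h after dosing; bidirectional curve fit vs DMSO baseline; gain or loss of signal scored.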

Read-out in assay [12]: C-C motif chemokine 2 (Homo sapiens) (UniProt P13500)
Kind of assay: BSK_KF3CT_MCP1: BioMAP Diversity Plus: KF3CT Assay for Monocyte Chemoattractant Protein 1 (MCP1/CCL2) Biomarker Activity (AID 2283073). The note with it: primary human keratinocytes with fibroblasts; actives raise or lower the signal. The procedure, abridged: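 Keratinocytes and foreskin fibroblasts were co-cultured, dosed with chemical, and sampled 24 h later. MCP-1 was quantified by ELISA, and the endpoint was analyzed with bidirectional fitting using DMSO as negative control.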

Read-out in assay [13]: Matrix Metallopeptidase 9 (MMP9), MMP9 (gene 4318)
Kind of assay: BSK_KF3CT_MMP9: BioMAP Diversity Plus: KF3CT Assay for Matrix Metallopeptidase 9 (MMP9) Biomarker Activity (AID 2283074).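 On AC50: MMP9 protein level quantified by ELISA in the co-culture.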 The note with it: primary human keratinocytes with fibroblasts; actives raise or lower the signal. The procedure, abridged: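 MMP-9 quantified by ELISA after 24 h chemical treatment of primary human skin keratinocyte/fibroblast co-cultures; gain or loss fitted against DMSO, with parallel SRB staining (0.1% SRB, 560 nm) for overt cytotoxicity.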

Read-out in another assay: CD40, CD40 (gene 958)
Kind of assay: BSK_LPS_CD40: BioMAP Diversity Plus: LPS Assay for CD40 Biomarker Activity (AID 2283076). The note with it: primary human HUVEC with PBMC; actives raise or lower the signal. The procedure, abridged:
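CD40 signal, measured by ELISA, is fitted in both directions relative to DMSO vehicle. The system is an LPS-driven human vascular primary co-culture of endothelial cells and PBMC, sampled 24 h after compound addition.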

Read-out in assay [14]: E-selectin (Homo sapiens) (UniProt P16581)
Kind of assay: BSK_LPS_Eselectin: BioMAP Diversity Plus: LPS Assay for Eselectin Biomarker Activity (AID 2283077). The note with it: primary human HUVEC with PBMC; actives raise or lower the signal. The procedure, abridged:
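Signal of E-selectin, detected by ELISA, served as the endpoint; cells were umbilical vein endothelium with PBMC, read 24 h after treatment. DMSO defined baseline, and both increases and decreases were fitted.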

Read-out in assay [15]: Interleukin-8 (IL8), CXCL8 (gene 3576)
In words: BSK_LPS_IL8: BioMAP Diversity Plus: LPS Assay for Interleukin-8 (IL8) Biomarker Activity (AID 2283078). The note with it: primary human HUVEC with PBMC; actives raise or lower the signal. The procedure, abridged:
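Endothelial cells and PBMC from human donors are co-cultured, treated with chemicals and LPS, then assayed for IL-8 by ELISA after 24 h. Parallel SRB staining (0.1% SRB after 10% TCA fixation, 560 nm) flags cytotoxicity.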

A short description of assay [16]: BSK_LPS_SRB: Viability Assessment in the BioMAP Diversity Plus: LPS Assay (AID 2283079).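 Further: total protein by sulforhodamine B absorbance as a cytotoxicity measure; measured one day after compound addition; fitted in both directions against DMSO so loss or gain of signal counts.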 The note with it: primary human HUVEC with PBMC. The procedure, abridged: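 Overt cytotoxicity was gauged by sulforhodamine B total-protein staining in a primary human vascular endothelial and mononuclear cell co-culture 24 h post-dosing. Activity was fitted in both directions relative to DMSO.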

Read-out in assay [17]: Monocyte Chemoattractant Protein-1 (MCP1), CCL2 (gene 6347)
In words: BSK_LPS_MCP1: BioMAP Diversity Plus: LPS Assay for Monocyte Chemoattractant Protein-1 (MCP1) Biomarker Activity (AID 2283081).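 On AC50: secreted MCP-1 protein quantified by ELISA in culture supernatant.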 The note with it: primary human HUVEC with PBMC; actives raise or lower the signal. The procedure, abridged: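 LPS-stimulated HUVEC/PBMC co-culture; chemical, 24 h; MCP-1 by ELISA; bidirectional fit vs DMSO; cytotoxicity via SRB (0.1% stain, 10% TCA fix, 560 nm) in parallel wells.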

Read-out in assay [18]: Interleukin-1 alpha (IL1a), IL1A (gene 3552)
Kind of assay: BSK_LPS_IL1a: BioMAP Diversity Plus: LPS Assay for Interleukin-1 alpha (IL1a) Biomarker Activity (AID 2283080). The settings on record: primary human HUVEC with PBMC; actives raise or lower the signal. The procedure, abridged:
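Measured: IL-1 alpha via ELISA at 24 h in LPS-activated human umbilical vein endothelium–PBMC co-culture. Baseline: DMSO, bidirectional fitting.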

Chain of E-selectin (Homo sapiens) (P16581 whole entry, looked up): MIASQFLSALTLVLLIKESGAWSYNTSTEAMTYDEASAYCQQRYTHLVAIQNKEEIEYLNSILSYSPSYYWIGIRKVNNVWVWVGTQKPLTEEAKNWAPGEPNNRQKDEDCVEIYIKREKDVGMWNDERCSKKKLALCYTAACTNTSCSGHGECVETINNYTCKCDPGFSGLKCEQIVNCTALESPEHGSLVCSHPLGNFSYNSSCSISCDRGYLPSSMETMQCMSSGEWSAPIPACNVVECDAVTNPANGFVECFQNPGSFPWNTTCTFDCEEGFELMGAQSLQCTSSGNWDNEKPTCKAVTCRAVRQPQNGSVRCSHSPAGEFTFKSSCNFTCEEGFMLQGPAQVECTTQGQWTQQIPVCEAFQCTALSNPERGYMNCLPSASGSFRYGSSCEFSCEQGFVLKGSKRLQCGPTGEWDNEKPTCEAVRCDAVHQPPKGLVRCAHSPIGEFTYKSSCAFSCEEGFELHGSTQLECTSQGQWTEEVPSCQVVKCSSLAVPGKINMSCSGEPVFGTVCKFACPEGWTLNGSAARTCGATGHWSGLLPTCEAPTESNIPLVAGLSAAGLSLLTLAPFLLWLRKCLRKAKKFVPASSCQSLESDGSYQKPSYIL

In the case of `NCc1cccc(C2CCN(C(=O)c3ccc(C#Cc4ccccc4F)o3)CC2)c1`, the AC50 was 11.8 µM (active) in [1]; 11.7 µM (active) in assay [2]; 11 µM (active) in assay [3]; 7.78 µM (active) in assay [4]; 7.77 µM (active) in assay [5]; 29.6 µM (active) in assay [6]. The concentration at half-maximal activity (AC50) in [7] was 12.4 µM (active); in assay [8] it was 5.34 µM (active); in assay [9], 12.3 µM (active); in [10], 8.8 µM (active); in assay [11] it was 10.4 µM (active); in [12], 20 µM (active). Also, the half-maximal activity concentration (AC50) in assay [13] was 11.3 µM (active); with CD40, CD40 (gene 958) it was 8.42 µM (active); in [14] it was 35.6 µM (active); in assay [15] it was 25.8 µM (active); in assay [16], 15.3 µM (active); in [17], 16.1 µM (active).

As for `O=c1[nH]sc2ccccc12`, the AC50 in assay [1] is 11.8 µM (active); in assay [2], 5.92 µM (active); in assay [3] it was 6.98 µM (active); in assay [4], 1.82 µM (active); in [5], 3.23 µM (active); in assay [6] it was 20 µM (active). Further, the AC50 in assay [7] is 31.7 µM (active); in assay [8], 35.7 µM (active); in [9], 13.7 µM (active); in assay [10] it was 32.2 µM (active); in assay [11], 30.7 µM (active); in assay [12], 30.4 µM (active). Also, the half-maximal activity concentration (AC50) is 31.2 µM (active) in assay [13]; 7.06 µM (active) with CD40, CD40 (gene 958); 25.9 µM (active) in assay [14]; 22.1 µM (active) in assay [15]; 25.7 µM (active) in [16]; 8.77 µM (active) in assay [18]. Moreover, the AC50 in [17] is 17.6 µM (active).

`c1ccc(C[n+]2cccc3ccccc32)cc1`: the result in assay [1], in assay [2], in assay [3], in assay [4], in [5] and in assay [6] was inactive. The result in assay [7], in assay [8], in assay [9], in [10], in assay [11] and in assay [12] was inactive. In addition, the outcome in [13], in assay [14], in assay [15], in assay [16] and in assay [17] was inactive.

As to `Cc1occc1C(=O)Nc1ccc(C(=O)N2CCC(F)(F)/C(=C\C(=O)N3CCC(N4CCCCC4)CC3)c3ccccc32)cc1`, the outcome in assay [1], in assay [2], in [3], in assay [4], in assay [5] and in assay [6] was inactive. In addition, the outcome in [7], in assay [8], in assay [9], in assay [10], in [11] and in assay [12] was inactive. Also, the outcome in assay [13] was “inactive”; in the assay with CD40, CD40 (gene 958) it was “inactive”; in assay [14], “inactive”; in assay [15], “inactive”; in assay [17], “inactive”.
